Measured values taken from PubChem BioAssay AID1946 (Johns Hopkins Ion Channel Center, 2009).
Hit rate of the full screen: of about 2,400 compounds, about 180 (7.5%) were called active. For the sample, actives were picked, then their nearest neighbours and some compounds at random. A number with no mark means an inactive call.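 Rule for the calls: active = readout below zero, meaning a drop past 3 SD under the dofetilide-free negative control mean; inactive = the rest.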

The compounds below were run against Potassium voltage-gated channel subfamily KQT member 2 (Rattus norvegicus) (UniProt O88943) (assay: rat KCNQ2 channel inhibition by compounds alone, confirmation, counter-screen for hERG block protector project, cell-based, CHO, FluxOR thallium flux (AID 1946)). Conditions: CHO-KCNQ2 cells, FluxOR thallium flux fluorescence; at 10 µM; active compounds read low; zero marks the 3-SD hit cutoff.
Potassium voltage-gated channel subfamily KQT member 2 (Rattus norvegicus), sequence (O88943 whole entry, looked up): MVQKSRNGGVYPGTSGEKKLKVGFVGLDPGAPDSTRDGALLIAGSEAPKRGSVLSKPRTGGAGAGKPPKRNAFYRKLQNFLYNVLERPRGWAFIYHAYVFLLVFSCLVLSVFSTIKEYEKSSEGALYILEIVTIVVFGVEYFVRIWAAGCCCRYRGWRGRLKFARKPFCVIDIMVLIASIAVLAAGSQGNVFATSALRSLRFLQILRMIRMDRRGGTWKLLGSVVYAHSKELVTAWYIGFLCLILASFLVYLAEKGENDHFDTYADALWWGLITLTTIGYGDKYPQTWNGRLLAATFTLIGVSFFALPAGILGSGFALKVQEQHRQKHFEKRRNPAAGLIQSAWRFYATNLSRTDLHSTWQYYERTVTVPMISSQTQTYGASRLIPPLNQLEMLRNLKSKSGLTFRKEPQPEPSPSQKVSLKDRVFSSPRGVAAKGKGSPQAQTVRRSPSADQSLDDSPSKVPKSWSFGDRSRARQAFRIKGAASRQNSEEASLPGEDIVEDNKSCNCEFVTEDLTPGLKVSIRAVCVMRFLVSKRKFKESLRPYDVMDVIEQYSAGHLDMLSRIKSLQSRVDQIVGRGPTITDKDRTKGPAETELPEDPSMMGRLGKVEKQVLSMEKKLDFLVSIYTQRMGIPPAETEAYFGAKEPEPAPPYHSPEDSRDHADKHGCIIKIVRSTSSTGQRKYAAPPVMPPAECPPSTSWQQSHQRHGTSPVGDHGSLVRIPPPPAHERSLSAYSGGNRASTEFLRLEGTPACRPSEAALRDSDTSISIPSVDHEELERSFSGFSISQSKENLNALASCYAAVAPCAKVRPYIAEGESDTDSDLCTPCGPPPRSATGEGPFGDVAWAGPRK

Row | Structure (SMILES) | activity change vs negative control
1 | CCSc1nc2c(sc3ccccc32)c(=O)n1C(C)C | 54.6%
2 | Cc1ccc(C(=O)NC(=S)N(C)C2CCCCC2)cc1Br | 17.4%
3 | O=C(NC(=S)Nc1cccc(Cl)c1N1CCCCC1)c1cccs1 | 1.9%
4 | O=C(Nc1ccc(Oc2cccnc2)cc1)c1cccc([N+](=O)[O-])c1 | 13.8%
5 | Cc1ccc(-n2c(C)cc(C(=O)CN3CCOCC3)c2C)cc1 | 10.9%
6 | O=C(c1csc(Nc2ccccc2Cl)n1)N1CCCC1 | 0%
7 | N#C/C(=N/Nc1ccc([N+](=O)[O-])cc1)C(=N)N1CCCCC1 | 17%
8 | Cc1cc(F)c(F)c(C(=O)N2CCOCC2)c1 | 7.3%
9 | C/C(=N\Nc1nc(C)c(C)s1)c1ccc([N+](=O)[O-])cc1 | 31.5%
10 | CCOc1ccc(S(=O)(=O)N2CCN(Cc3ccc4c(c3)OCO4)CC2)cc1C | -5.7% (active)
11 | O=C(COc1ccc(Cl)cc1)N1CCN(Cc2ccc3c(c2)OCO3)CC1 | 22.9%
12 | COc1cccc(-n2nc(C(=O)O)c3ccccc3c2=O)c1 | 25.1%
13 | S=c1nc(C2CCCCC2)n(-c2ccccc2)[nH]1 | 72.6%
14 | CCCCC(=O)Nc1ccc(NCc2ccc(C)s2)cc1 | 66.2%
15 | COc1ccc(OC(=O)Cc2cccc3ccccc23)cc1 | 15.2%
16 | O=C(CCSc1ccc(Br)cc1)c1ccc(O)cc1 | 8.7%
17 | CCOC(=O)C1CCN(C(=O)COC(=O)c2nn(C)c(=O)c3ccccc23)CC1 | 8.5%
18 | C=Cc1ccc(Cn2c(=O)n(CCCOC)c(=O)c3sccc32)cc1 | -5.9% (active)
19 | O=c1c2ccccc2nc(-c2ccc(Cl)c(Cl)c2)n1O | 91.4%
20 | COc1cc(C2NC(=O)NC(C)=C2C(=O)OCC2CCCCC2)ccc1O (configuration not stated) | 7.4%
21 | O=C(CSc1ncnc2c1cnn2-c1ccc(Cl)cc1)NCc1ccc2c(c1)OCO2 | 12%
22 | Cc1cccc(C(=O)NNC(=S)NC(=O)c2ccccc2)c1 | 26.9%
23 | O=c1c2c3c(sc2[nH]c(=S)n1Cc1ccco1)CCC3 | 56.4%
24 | Cc1nc2ccccc2n1-c1ccccc1 | 19.5%
25 | O=C(NC(=S)N1CCN(Cc2ccc3c(c2)OCO3)CC1)c1cccc(Br)c1 | 61%

Row | Structure (SMILES) | activity change vs negative control
26 | Cc1ccc(C(C)NC(=O)C2CCCC2)cc1C (configuration not stated) | 66.7%
27 | Nn1c(SCC(=O)Nc2ccc(OC(F)F)cc2)nnc1-c1ccco1 | -0.2% (active)
28 | Cc1ccc(NC(=S)NC(=O)c2sc3ccccc3c2Cl)c(C(=O)O)c1 | 36.9%
29 | C=CCn1c(=S)[nH]c2scc(-c3ccc(C)o3)c2c1=O | 102%
30 | CN(Cc1ccccc1)C(=O)CCc1ccccc1 | 5.4%
31 | Cc1ccc(S(=O)(=O)NC(=S)NC2CCCCC2)cc1 | 19.8%
32 | Cc1cc(C)c(C(=O)c2ccc(C(=O)N3CCCCC3)cc2)c(C)c1 | 32.9%
33 | Cc1ccc(S(=O)(=O)N(C)C)cc1NC(=S)NC(C)CCCC(C)C (configuration not stated) | -2.5% (active)
34 | CC(=O)c1c(N)[nH]c(-c2ccccc2)nc1=S | 22.9%
35 | O=C(NC(=S)N1CCCC1)c1ccc(Cl)cc1 | 26.1%
36 | O=C(Nc1nc2c(Br)cc(Br)cc2c(=O)s1)C1CCC1 | 40.8%
37 | COc1ccc2c(c1)O[C@@H](c1cccc(C(F)(F)F)c1)[C@H](OC(=O)NCCc1ccc(OC)c(OC)c1)C2=O | 20.4%
38 | COc1ccc(OCC(=O)NNC(=O)C(=O)Nc2cc(OC)ccc2OC)cc1 | 38.9%
39 | CC1CCN(c2ccc3c(c2)S(=O)(=O)c2ccccc2C3=O)CC1 | -10.9% (active)
40 | O=C(NCc1cccs1)C1CCC(CNS(=O)(=O)c2cccs2)CC1 (configuration not stated) | -0.3% (active)
41 | Cc1ccccc1NC(=O)CN1C(=O)S/C(=C\c2ccc(-c3cccc(C(=O)O)c3C)o2)C1=O | -1% (active)
42 | COCCn1c(=S)[nH]c2sc3c(c2c1=O)CCC(C)C3 (configuration not stated) | 81%
43 | COc1cc(OC)cc(C(=O)OCC(=O)N(C)c2ccccc2)c1 | -0.3% (active)
44 | O=C(Nn1cnnc1)c1ccncc1 | 12.7%
45 | COc1cccc(C(=O)NNC(=O)C(=O)Nc2ccc(OC)cc2OC)c1 | 52.6%
46 | CN(C(=S)NC(=O)c1ccccc1)C1CCCCC1 | 29.8%
47 | Cn1cc(/C=N/n2cnc3scc(-c4ccc(Cl)cc4)c3c2=O)c2ccccc21 | 9%
48 | Cc1ccc(NC(=O)C(=O)NNC(=O)c2cccs2)cc1 | 83.8%
49 | CCOC(=O)C1=NN(C(=O)c2cccc(Br)c2)C(O)(C(C)(C)C)C1 (configuration not stated) | 111%
50 | C[n+]1ccccc1/C=C/c1ccc(C#N)cc1 | 17.3%

Row | Structure (SMILES) | activity change vs negative control
51 | CCOC(=O)Cc1nc2ccccc2o1 | 11.7%
52 | CCCCNC(=S)NNC(=O)c1ccc2c(c1)OCO2 | -2.9% (active)
53 | C=CCn1c(SCC(N)=O)nc2scc(-c3ccc(C)o3)c2c1=O | 33%
54 | c1ccc(Cn2ncc3c(N4CCN(C(c5ccccc5)c5ccccc5)CC4)ncnc32)cc1 | -7.5% (active)
55 | CCCN1C(=O)/C(=C/c2ccc3c(c2)OCO3)NC1=S | 19.4%
56 | Cc1cccc(NC(=S)NC(=O)c2ccc(Br)o2)c1 | 69.7%
57 | Cc1cc(C)n(-c2nc(NCCCN(C)C)c3c4c(sc3n2)CCCC4)n1 | -1.4% (active)
58 | C=CCOc1ccccc1/C=c1\sc2nc(=O)c(C)nn2c1=O | 6.3%
59 | CCSc1nnc(NC(=O)CC(C)C)s1 | 10.8%
60 | O=C(NC(=S)Nc1ccccc1)c1cccs1 | 17.9%
61 | Cc1cccc(NC(=O)CN2C(=O)S/C(=C\c3ccc(-c4cccc(C(=O)O)c4C)o3)C2=O)c1 | -0.8% (active)
62 | Cc1c(/C=C2\SC(=O)N(CC(=O)Nc3ccc4c(c3)OCO4)C2=O)c2ccccc2n1C | 8%
63 | Nc1nc(O)c(N=Nc2ccc(S(N)(=O)=O)cc2)c(=O)[nH]1 | -2% (active)
64 | O=C(COc1ccc(Cl)cc1Cl)NC(=S)Nc1ccccc1C(=O)O | 10.9%
65 | O=C1CC(O)(C(F)(F)F)Oc2c1ccc1ccccc21 (configuration not stated) | 49.7%
66 | O=C(CSc1nc2ccccc2o1)NCc1n[nH]c(=O)c2ccccc12 | 19.1%
67 | COc1cccc(OCC(=O)NNC(=O)C(=O)Nc2ccc(OC)cc2OC)c1 | 43.2%
68 | CC(NC(=O)c1ccncc1)C(C)(C)C (configuration not stated) | 32.4%
69 | CN(C)S(=O)(=O)c1cccc(C(=O)Nc2cccnc2)c1 | 8%
70 | COCCN(C(=O)CSc1nnc(C)n1Cc1ccccc1)c1c(N)n(CC(C)C)c(=O)[nH]c1=O | 1.8%
71 | Cn1cc(CCC(=O)N2CCCC(Nc3ccc(F)cc3)C2)cn1 (configuration not stated) | -2% (active)
72 | COc1ccc(NC(=O)CSCC(=O)Oc2c(OC)cccc2OC)cc1 | -7.6% (active)
73 | O=C(NC(=S)N(CC1CCC1)CC1CCCO1)c1cccc([N+](=O)[O-])c1 (configuration not stated) | 63.2%
74 | S=c1nc(-c2ccc(Br)cc2)[nH]c2ccccc12 | 122%
75 | CS(=O)(=O)N1CCC(C(=O)Nc2c(F)cccc2F)CC1 | 16.7%

Row | Structure (SMILES) | activity change vs negative control
76 | CCOc1ccc(-c2c(=O)n(O)c3ccccc3[n+]2[O-])cc1 | 83.3%
77 | O=C(Nc1ccc(Cl)c(-c2nc3ccccc3[nH]2)c1)c1cccnc1 | -19.3% (active)
78 | O=C(Cn1nnc(-c2cccc(C(F)(F)F)c2)n1)N1CCCCCC1 | 44.7%
79 | CC(OC(=O)c1cc2c(s1)CCCCC2)C(=O)NC(N)=O (configuration not stated) | -1.8% (active)
80 | COc1cccc(OC)c1C(=O)NC(=S)N1CCN(c2ccc(C(F)(F)F)cc2[N+](=O)[O-])CC1 | -6% (active)
81 | CC(C)CNC(=S)NC(=O)c1ccc(Cl)cc1 | 10.6%
82 | C=CCn1c(O)c(N=NC(=S)Nc2ccc(OC)c(Cl)c2)c2ccccc21 | 18.3%
83 | O=C(NC(=S)NCCc1ccccc1)c1cccc(Cl)c1 | 5.4%
84 | CC1CCCCC1n1c(=S)[nH]c2ccccc2c1=O (configuration not stated) | 28%
85 | CC(C)(C)c1cc(-c2n[nH]c(=S)n2-c2ccccc2F)n[nH]1 | 39.3%
86 | CCOC(=O)c1n[nH]n2c1nc(=S)c1ccccc12 | 77.4%
87 | Cc1cccc(NC(=S)NC(=O)c2ccco2)c1C | 77.7%
88 | O=C(COc1ccc2ccccc2c1Br)Nc1cccnc1 | 0.9%
89 | O=C(NC(=S)N1CCc2ccccc21)c1ccccc1Cl | 93%
90 | COc1ccc(OC)c(S(=O)(=O)Nc2ccc(O)c3ccccc23)c1 | 1.4%
91 | Cc1ccc(/C=N/NC(=O)c2cc(-c3ccncc3)nc3ccccc23)o1 | 2.6%
92 | CCOc1ccccc1C(=O)NC1CC2CCCC(C1)N2Cc1nnnn1Cc1ccco1 (configuration not stated) | -2.8% (active)
93 | Cc1ccc(-n2ncc3c(SCC(=O)NNC(=O)c4ccco4)ncnc32)cc1 | 35.7%
94 | COc1cccc2sc(Nc3nc(-c4ccccn4)cs3)nc12 | 34.8%
95 | O=C(COc1ccccc1)Nc1ccc(S(=O)(=O)Nc2ccccn2)cc1 | 0.2%
96 | COc1ccc(-c2cc(=O)oc3cc(OCC(C)=O)ccc23)cc1 | -6.4% (active)
97 | CCCCn1c(N)c(C(=S)NC(=O)CC(C)(C)C)c(=O)n(C)c1=O | 40.5%
